# Reference: the OligoGym collection
# Target: IP6K3
# Assay: pooled miR-30 sensor sort-seq; sequence = guide strand
# Conditions: shRNA
row,Sequence,sensor-assay potency score (higher = more potent)
1,TTTTCTTCCATAGTACTTGTCT,0.567
2,ATATTTACACTTGTCCACCAGT,-0.684
3,TACACTTGTCCACCAGTCTTGT,-0.242
4,TTGCAGAGAAAGTACTTCTTAT,-0.832
5,TTTTCCAGCAACAAGAACCGAT,-0.15
6,TTACACTTGTCCACCAGTCTTG,-0.0833
7,TAGATGACAAGGAGAGAGCTGG,-0.213
8,TATTTGAGATCTATAGCCCAGA,-0.584
9,TTGTTCTCTGGGTACTCGGAGC,-1.42
10,TTCTTCCATAGTACTTGTCTTT,-1.16
11,TGACACTACATTTTCCAGCAAC,-1.2
12,TTCATAGAACCTCTGCTCCCGG,-0.506

# Target: IPO11
# Assay: as above
# Conditions: shRNA
row,Sequence,sensor-assay potency score (higher = more potent)
1,TTCTTTAATAGCATCATCTGAA,-0.198
2,TAAATCTTGATCTTGAAGCAAG,-0.725
3,TTGTAGTAGAACTCGACCCATA,-0.751
4,TATACTTCTACTGCATTCCAGA,-0.431
5,TAACAGGAAACTAAGCAGCTAT,-0.294
6,TATCTCTACACACATTATCTGT,-0.812
7,TAATTCTAAACCATCTTCCAGA,-0.364
8,TAGCTGGGTGACAATCTCCGTA,-0.584
9,TTAACTTCAAAGTTGTAGCTGT,0.668
10,TTTGTAGTAGAACTCGACCCAT,-0.362
11,TTGTTCTCCTAGCATCTCCTGC,-0.927
12,TTCCACAACCTTGAGCACCTGA,0.832
